{
  "source": "paper PMC8384837",
  "about": "“Expanding the binding specificity for RNA recognition by a PUF domain”",
  "data": [
    {"target": "PUM1 PUF domain R1-KVV (Homo sapiens, UniProt Q14671 828-1176, S863K;R864V;Q867V)", "sequence (Q14671 828-1176 S863K/R864V/Q867V)": "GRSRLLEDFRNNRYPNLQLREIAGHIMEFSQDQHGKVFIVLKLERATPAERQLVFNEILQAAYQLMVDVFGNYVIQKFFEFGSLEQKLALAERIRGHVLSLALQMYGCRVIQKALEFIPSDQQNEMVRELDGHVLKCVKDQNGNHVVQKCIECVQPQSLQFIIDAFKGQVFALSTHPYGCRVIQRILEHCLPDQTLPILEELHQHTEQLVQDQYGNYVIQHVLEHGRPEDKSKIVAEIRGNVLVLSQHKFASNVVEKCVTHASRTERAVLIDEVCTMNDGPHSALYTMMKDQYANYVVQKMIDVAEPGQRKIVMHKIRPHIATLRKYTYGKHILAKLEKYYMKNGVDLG", "assay": "yeast three-hybrid, YBZ-1, SC-Leu-His + 0.5 mM 3-AT, 4 days", "settings": "tags: N-Gal4 AD-HA kept; label: inside an RPR1-promoter hybrid RNA with tandem MS2 sites; ssRNA", "method_in_brief": "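A centromeric plasmid in strain YBZ-1 co-expressed Pumilio-1 PUF domain libraries, randomized at the three base-contacting residues of each repeat, with matching RNA elements; the strain carries a LexA–MS2 coat fusion and a HIS3 reporter. After four days on SC-Leu (input) or SC-Leu-His + 0.5 mM 3-AT (selection), the repeat regions were PCR-amplified and Illumina-sequenced. The interaction score is the log change in variant frequency from input to selection, using log2 and a pseudocount of 1 where absent.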", "values": [
      {"sequence": "GGCUAGAACUAGUGGAUCCCCCGGCGCCCGGCGGCUCGAGCCCGGGUAAGUGUAAAUGGUCUGCAUGCCGCCGGGCGCCAUGCCUGCAGGUCGACUCUAGAAAACAUG", "binding signal": "1.3 log2 enrichment (interaction score)"},
      {"sequence": "GGCUAGAACUAGUGGAUCCCCCGGCGCCCGGCGGCUCGAGCCCGGGUAAGUGUAAAUCGUCUGCAUGCCGCCGGGCGCCAUGCCUGCAGGUCGACUCUAGAAAACAUG", "binding signal": "5.35 log2 enrichment (interaction score)"},
      {"sequence": "GGCUAGAACUAGUGGAUCCCCCGGCGCCCGGCGGCUCGAGCCCGGGUAAGUGUAAAUUGUCUGCAUGCCGCCGGGCGCCAUGCCUGCAGGUCGACUCUAGAAAACAUG", "binding signal": "5.82 log2 enrichment (interaction score)"}
    ]}
  ]
}
